High-throughput results deposited in PubChem BioAssay by National Center for Advancing Translational Sciences (NCATS).
In the library only some 4.3% were active in any assay of this set; here they are far more common.
MCF10A rerep – inducers of DNA re-replication in MCF 10A breast cells; MCF 10A DNA re-replication, Hoechst nuclear intensity, 48 h; Potency, µM (top dose mostly 46.1 µM), for inactives: top-dose activity, positive = re-replication, usual class: activators; 350,000 compounds, 2.9% hits; note: potency is the fitted concentration of half-maximal effect; % of control where 0% means no effect; nearly all actives have a fitted effect of over 50% in size
uPA surface inh – blocks generation of uPA at the cell surface; AID 540303; Potency, µM (titrated, usually from 38.3 µM), for the others: at the highest dose activity change, negative = inhibition, hits mostly inhibitors; cell surface uPA generation assay, qHTS; 330,000 compounds, 0.31% hits; active = well fitted inhibition curve with a large enough effect; inconclusive = small, poorly fitted or top-dose-only effect; inactive = no such curve, though single readings can be large or run the other way; tested in mouse RAW 264.7 cells; note: potency is the fitted concentration of half-maximal effect; % is set by controls: 0 for no effect and ±100 for the full control effect; nearly all actives have a fitted effect of over 55% in size
Giardia kill – Giardia lamblia killing; Giardia lamblia trophozoite viability; activity change, % at 7.66 µM, hits read low; 340,000 compounds, 0.15% hits; in the data active = activity change below about -80%; inconclusive = between about -30% and that limit;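 note: parasites exposed to compound for two days anaerobically before the ATP read; % is set by controls: 0 for no effect and ±100 for the full control effect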
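Killing of trophozoites was scored by loss of ATP luminescence after a 48 hrs anaerobic exposure to compounds at 37 deg C, using 100 cells per well.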
SW480 rereplic – inducers of DNA re-replication in SW480 colon cancer cells | Potency, µM (series often up to 46.1 µM), for the others: at the highest dose re-replication activation, usual class: activators | AID 624297 | SW480 DNA re-replication, Hoechst DNA content imaging, 48 h | 340,000 compounds, 1.8% hits; note: potency is the fitted concentration of half-maximal effect; % of control where 0% means no effect; nearly all actives have a fitted effect of over 55% in size
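250 cells/well; 23 nL cpd via pin tool; 48 hr, 37 C, 5% CO2; Hoechst 40 min; imager read of total nuclear intensity, ex 405/em 500-530 nm.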
Numbers without * were called inactive; ? = inconclusive; · = not tested or not shown; ! = not confirmed by another sample; [ ] = remark or other dose. Unless noted, calls come from the whole dose curve; as a rule, active = well fitted activation curve with a large enough effect; inconclusive = small, poorly fitted or top-dose-only effect; inactive = no such curve, though single readings can be large or run the other way.

SMILES	MCF10A rerep	uPA surface inh	Giardia kill	SW480 rereplic
COc1ccc(-c2nc(NC(=O)c3cc(C(C)(C)C)nn3C)sc2C)cc1	15µM*	·	-4	16µM*
O=C(Nc1nc2cc3c(cc2s1)OCCO3)c1cccs1	2%	-17%	-24	24%
Cc1ccc(C)c(N2CCN(C(=O)c3ccc(Cn4c(=S)[nH]c5ccc(N6CCOCC6)cc5c4=O)cc3)CC2)c1	5.8µM*	-4%	3	22%
CCc1ccc(-c2csc3[n+]2CCN3C(C)=O)cc1	?	-10%	9	2.3µM*
COc1ccc(CN(CCCN)c2ccc(Br)cn2)cc1	·	·	11	·
CCOC(=O)/C(C#N)=C/c1cc2ccccc2nc1Cl	3%	·	0	?
CCc1nc2ccc(C(=O)NCCc3ccccc3OC)cc2nc1CC	5%	7%	-1	4%
CCOC(=O)c1[nH]c(C)c(C(=O)OC)c1C	12%	0%	-19	-4%
O=C(COC(=O)c1ccc(-c2nnc(-c3ccccc3)o2)cc1)c1ccccc1	?	3%	17	16µM*
O=C(NCCCN1CCOCC1)c1ccc(/C=C2\Oc3ccccc3N(Cc3ccccc3F)C2=O)cc1	5.2µM*	14%	25	?
C=C(NCc1ccccc1)c1ccccc1O	-6%	·	·	-3%
CCOC(=O)N1C(=O)[C@](CC)(c2ccccc2)N1C(=O)OCC	16µM*	?	2	?
CN1CCN(CCCCC(=O)c2ccccc2)CC1	?	0%	6	-3%
NS(=O)(=O)c1ccc(NN=C2CCN(Cc3ccccc3)CC2)c([N+](=O)[O-])c1	-7%	-4%	-6	-3%
CNc1nc(SCc2ccc(C)cc2)nc2c1CCCC2	15µM*	-6%	-1	-1%
O=C(O)CN1C(=O)/C(=C\c2cc(Br)ccc2OCc2ccccc2Cl)SC1=S	?	0%	5	-8%
CC[C@H]1NC(=O)c2cc(S(N)(=O)=O)c(Cl)cc2N1	0%[20.6 µM]	·	·	2%[20.6 µM]
COc1ccc(NC(=O)CN(C)C(=O)c2cn(-c3ccccc3)nc2-c2ccc(Cl)cc2)cc1	15%	-5%	10	23µM*
C/C(CCc1ccccc1)=N\NC(=O)C(=O)Nc1cccc(Cl)c1	0.26µM*	4%	-8	7%
CC1=CC(=O)C(C(C)C)=C/C1=C(\c1cc(C(C)C)c(OP(=O)(O)O)cc1C)c1ccccc1C(=O)O	21µM*	6%	-1	?
O=[N+]([O-])c1ccccc1N/N=C\c1ccccc1F	5%	0%	-1	21µM*
O=C1C2C3C=CC(O3)C2C(=O)N1N=Cc1ccc2c(c1)OCO2 (stereo unspecified)	-39%	2%	-7	-1%
OC(COc1ccccc1)CN1CCN(Cc2ccc3c(c2)OCO3)CC1 (stereo unspecified)	6%	2%	-2	-7%
COc1ccc2c(c1)c(CC(=O)Nc1ccccc1OC)c(C)n2C(=O)c1ccc(Cl)cc1	16µM*	-9%	38	0%
CCN(CC(=O)Nc1ccc2c(c1)OCCO2)C(=O)/C=C/c1ccc([N+](=O)[O-])cc1	21%	0%	8	-2%
SMILES	MCF10A rerep	uPA surface inh	Giardia kill	SW480 rereplic
O=C1C(=NO)CCc2ccccc21	20%	-13%	7	21µM*
COc1ccc(-c2cc3nc(-c4ccccc4)cc(N4CCCC(O)C4)n3n2)cc1 (stereo unspecified)	21µM*	34%	-15	?
Cc1cccc(Nc2nc(N)c([N+](=O)[O-])c(N3CCC(C)CC3)n2)c1	23µM*	-12%	-23	?
COc1ccc(CCC(=O)N2CCCC(Nc3ccc(C)c(C)c3)C2)cc1OC (stereo unspecified)	13%	0%	5	-8%
CCCCNc1c2c3c(cccc3n(C)c1=O)C(=O)c1ccccc1-2	?	1%	-6	5.8µM*
CC1CN(CCOc2ccc(Cl)cc2Cl)CC(C)O1 (stereo unspecified)	5%	5%	0	-1%
CCCn1c2ccccc2c2nc3ccccc3nc21	22µM*	-1%	-10	?
COc1ccc(-c2cc3c(=O)n(CC(=O)NCCCN4CCC(Cc5ccccc5)CC4)ncn3n2)cc1	-14%	?	-23	5.8µM*
CCc1ccc(CNCCNC(=O)c2ccco2)cc1	18µM*	4%	11	?
COC(=O)c1c(C)[nH]c(C(=O)CN(C)CC(=O)Nc2cccc(F)c2)c1C	-4%	-13%	-6	?
O=C(Oc1c(CN2CCOCC2)cc(Cl)c2cccnc12)c1ccccc1F	18µM*	-4%	16	6.5µM*
CCCc1cc(=O)oc2c3c(ccc12)OCN(Cc1ccc(OC)cc1)C3	·	·	33	·
FC(F)(F)c1nnc(-c2ccccc2)nc1Sc1ccc(Cl)cc1	5.8µM*	-1%	-10	?
CCCCN(C(=O)CCN1C(=O)C2CC=CCC2C1=O)c1c(N)n(CCCC)c(=O)[nH]c1=O (stereo unspecified)	3%	16%	14	-9%
COc1cc2cc(/C=C/C(=O)c3ccco3)c(Cl)nc2cc1OC	23µM*	-8%	-17	21µM*
Cc1ccc(C)c(-c2nnc(NC(=O)CCS(=O)(=O)c3ccccc3)o2)c1	?	-8%	1	-2%
CN1CC[C@H](c2c(O)cc(O)c3c(=O)cc(-c4ccccc4Cl)oc23)[C@@H](O)C1	·	·	5	·
CCOC(=O)COc1ccccc1/C=C\[N+](=O)[O-]	?	-16%	-13	4.1µM*
NNc1nnc2c3cc(F)ccc3n(CCc3ccccc3)c2n1	?	-10%	-18	4.1µM*
Cc1ccc(N2Cc3ccccc3C2=O)cc1	-3%	8.9µM*	?	-3%
COc1ccc(/C=C2\N=C(SC)NC2=O)cc1	7%	3%	8	-6%
Oc1c(C(c2ccccc2)N2CCOCC2)ccc2ccccc12 (stereo unspecified)	16µM*	3%	2	?
CCN(CC)C(=O)[C@H]1C[C@H](CC(=O)NC/C=C(\C)CCC=C(C)C)C(=O)N2CCc3c([nH]c4cc(-c5ccco5)ccc34)[C@]12C	21µM*	?	1	17%[9.22 µM]
COc1ccc(CCNCC(O)COc2cccc(C(C)=O)c2)cc1OC (stereo unspecified)	4%	0%	-15	7%
CC1CCCN(C(=S)SCC(=O)c2cc(Br)cc(Br)c2O)C1 (stereo unspecified)	?	0%	-2	24%
SMILES	MCF10A rerep	uPA surface inh	Giardia kill	SW480 rereplic
O=C(Cc1nc2ccccc2[nH]1)c1cccc([N+](=O)[O-])c1	7.3µM*	-6%	-4	?
CC1(C)CC(=O)c2c(nc3ccccc3c2N)C1	13%	-1%	-9	-1%
CC(C)(C)OC(=O)N(c1cccc2cccnc12)S(=O)(=O)c1ccccc1Br	·	·	3	·
CC(=Nc1ccccc1)C1=C(O)C(Cc2ccccc2)NC1=O (stereo unspecified)	?	-9%	-3	0.16µM*
CCOc1ccc(C2Sc3ccccc3NC3=C2C(=O)OC3)cc1 (stereo unspecified)	-5%	2%	-1	?
O=C(COC(=O)[C@H](Cc1ccccc1)NC(=O)c1ccco1)Nc1ccccc1OC(F)F	4%	4%	-9	-2%
